Measurements: PubChem BioAssay (NCI)
About 83,000 compounds went through this panel and 20% of them were active in at least one assay; those are over-represented in the sample as a whole.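 Method: cells in 96-well plates; compound added at one concentration; 48 h incubation; percent growth measured; values under 10 scored active.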 Values without a mark were called inactive. Calls of active or inactive are those of the source.

Legend:
Experiment in all cases: NCI-60 one-dose screen, 48 h (100 = growth as untreated, 0 = no growth, -100 = all killed)
Details in all cases: 10 µM unless noted
HCT-15 colon = test system: HCT-15 colon
SNB-75 CNS = test system: SNB-75 CNS
SNB-19 CNS = test system: SNB-19 CNS
U251 CNS = test system: U251 CNS
PC-3 prostate = test system: PC-3 prostate
SK-MEL-5 melanoma = test system: SK-MEL-5 melanoma
UACC-62 melanoma = test system: UACC-62 melanoma
LOX IMVI melanoma = test system: LOX IMVI melanoma
SK-MEL-28 melanoma = test system: SK-MEL-28 melanoma

Structure (SMILES) | growth (HCT-15 colon) | growth (SNB-75 CNS) [%] | growth (SNB-19 CNS) [%] | growth (U251 CNS) | growth (PC-3 prostate) | growth (SK-MEL-5 melanoma) | growth (UACC-62 melanoma) | growth (LOX IMVI melanoma) | growth (SK-MEL-28 melanoma)
Nc1nc2c([nH]1)c1[nH]c3ccccc3c1c1[nH]c3ccccc3c21 | 51% | 44.5 | 62.4 | -6.57% (active) | 34.9% | 58.7% | -31.9% (active) | 4.23% (active) | -77.5% (active)
O=Nc1c(-c2c(O)[nH]c3ncccc23)[nH]c2ccccc12 | 33.9% | 31.2 | 96.4 | 67.3% | 67.7% | 72.3% | 56.7% | 44.5% | 75.3%
Cc1nnc(-n2c(O)cc(=O)n(-c3ccccc3)c2=S)nc1/C=C/c1ccc(N(C)C)cc1 | 28.9% | 17.3 | 59.8 | 53.7% | 67.1% | 60.6% | 11.7% | 18.8% | 58.6%
CO[C@]12C=C/C(=C(/C(=O)OCc3cccnc3)C(=O)CCCCCCCC[C@@]3(OC)C=C/C(=C(/C(=O)OCc4cccnc4)C(=O)CCCCCCCC1)O3)O2 | 2.29% (active) | 55 | 33.7 | 20.3% | 8.77% (active) | -59.1% (active) | -54% (active) | -35.9% (active) | -5.65% (active)
CN1C(=O)N(C)C2Nn3c(s/c(=C\c4ccc(C(F)(F)F)cc4)c3=O)=NC21 (stereo not given) | 93.9% | 82.2 | 95.2 | 93.2% | 104% | 99.5% | 89.7% | 95.7% | 103%
COc1cc2c(c(OC)c1OC)C(=O)CC(c1cccc(NC(=O)c3ccc(Br)cc3)c1)O2 (stereo not given) | 29.8% | 47.7 | 64.6 | 42.2% | 20.9% | 4.06% (active) | 18.8% | 43.3% | 57%
O=C(c1ccccc1)C1C(=O)N2C(=S)N(c3ccccc3)C(=O)C2C1c1ccc(Cl)cc1 (stereo not given) | 105% | 96.5 | 93.8 | 98.4% | 86.7% | 91.6% | 88% | 90.2% | 93.8%
N#Cc1c(N)nnn1Cc1cc(=O)oc2c1ccc1ccccc12 | 102% | 88.7 | 91.7 | 97.5% | 93.4% | 97.6% | 92.5% | 59.3% | 113%
CCCCCCC1(C)NCCO1 (stereo not given) | 103% | 97 | 94.9 | 92.4% | 94% | 112% | 86.7% | 103% | 110%
CC(=O)n1nc(C(=O)OC(C)C)c2cc(C)c(C)cc21 | 90.9% | 80.7 | 98.5 | 86.3% | 74.2% | 92% | 97.6% | 97% | 114%
O=C(Nc1cc(Cl)ccc1O)c1ccc(Nc2ccnc(C(F)(F)F)c2)cc1 | 30.9% | 69.2 | 24.6 | 31.7% | 14.7% | 47.1% | 27.7% | 27.8% | 83.6%
CCOC(=O)/C=C1\S/C(=N\Nc2cc(=O)[nH]c3ccc(Cl)cc23)N(c2ccccc2)C1=O | 74.5% | 87.5 | 90.6 | 89.9% | 85.4% | 98.9% | 89.4% | 84.4% | 101%
CCOP(=O)(OCC)c1nc(-c2ccccc2)oc1NCc1cccnc1 | 107% | 92.9 | 97.5 | 107% | 101% | 103% | 106% | 103% | 113%
CC(C)(C)n1cc(-c2ccnc(NCCCNS(=O)(=O)c3ccc(F)cc3)c2)c(-c2cccc(F)c2)n1 | 5.18% (active) | 85 | 72.7 | 45.5% | 46.1% | 33.7% | 72.7% | – | 82.4%
